Inconclusive results are not listed. Entries that show only a call come without a potency. Calls of active or inactive are those of the source. Calls follow the shape of the dose curve; as a rule, active = well fitted cell-killing curve with a large enough effect; inconclusive = small, poorly fitted or top-dose-only effect, or effect the other way; inactive = flat fitted curve, though single readings scatter.

The test system of the assay is Es-2. The assay is described as follows: Primary qHTS to identify gynecologic anti-cancer compounds using libraries of approved drugs and bioactive compounds (AID 1345084). Also: nearly all actives have a fitted effect of over 55% in size. To be noted: Gynecologic cancer cell panel viability, ATPlite luminescence, 48 h; series mostly up to 57.5 µM. The gist of the method: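 Cytotoxicity screen measuring ATP content by luciferase luminescence. Each compound is applied at five concentrations for 48 h at 37 C with 5% CO2.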
(In qHTS, concentration-response curves come from the screen itself.)
With `COc1ccc(C2C(=O)c3ccccc3C2=O)cc1`, the Potency result is “inactive”. For `Cc1c(N(C)CS(=O)(=O)O)c(=O)n(-c2ccccc2)n1C` the value was “inactive”; for `OC[C@H]1O[C@H](O[C@]2(CCl)O[C@H](CCl)[C@@H](O)[C@@H]2O)[C@H](O)[C@@H](O)[C@H]1Cl`, “inactive”; for `C[C@H](CCC(=O)O)[C@H]1CC[C@H]2[C@@H]3C(=O)C[C@@H]4CC(=O)CC[C@]4(C)[C@H]3CC(=O)[C@]12C`, “inactive”.

Turning to `Cc1cc(O)c(C(C)C)cc1Cl`, the Potency result is “inactive”. For `O=C1c2ccccc2C(=O)C1c1ccccc1` the value was “inactive”; for `Cc1ncc(CSSCc2cnc(C)c(O)c2CO)c(CO)c1O`, “inactive”. In the case of `NC[C@H]1O[C@H](O[C@H]2[C@H](O)[C@@H](O[C@H]3O[C@H](CO)[C@@H](O)[C@H](N)[C@H]3O)[C@H](N)C[C@@H]2N)[C@H](N)[C@@H](O)[C@@H]1O` it was “inactive”; in that of `Cc1ccc(Nc2c(F)cccc2Cl)c(CC(=O)O)c1`, “inactive”. In the case of `CC(=O)O[C@]1(C(C)=O)CC[C@H]2[C@@H]3C[C@H](C)C4=CC(=O)CC[C@]4(C)[C@H]3CC[C@@]21C` it was “inactive”. With `CC(=O)OCC(=O)[C@@]1(O)[C@H](C)C[C@H]2[C@@H]3CCC4=CC(=O)C=C[C@]4(C)[C@@]3(F)[C@@H](O)C[C@@]21C`, the Potency entry was “inactive”. For `CN1[C@@H]2CC[C@H]1CC(OC(=O)c1c[nH]c3ccccc13)C2` (some centres undefined) the value was “inactive”; for `CC(O)(P(=O)(O)O)P(=O)(O)O`, “inactive”; for `CCCCC(=O)O[C@]1(C(=O)CO)CC[C@H]2[C@@H]3CCC4=CC(=O)CC[C@]4(C)[C@H]3[C@@H](O)C[C@@]21C`, “inactive”.

These data come from PubChem BioAssay (NCATS).
